Experimental findings from PubChem BioAssay (EPA / NIEHS) are described below.

Activity calls are given as the source filed them. The calls were made as follows: active = hit-call score of the fitted dose curve at least 0.9, where 1 is the maximum; inactive = score below 0.9.

Read-out in this test: Interleukin 6 Receptor (IL6R), IL6R (gene 3570)
Put plainly: LTEA_HepaRG_IL6R: Life Technologies and Expression Analysis (LTEA) Assay for Interleukin 6 Receptor (IL6R) using HepaRG (AID 2283510).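 As to AC50: TaqMan qRT-PCR signal normalized to ACTB GAPDH and POLR2A housekeeping genes.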 To be noted: mRNA level, 48 h; actives raise or lower the signal. The method, then: LTEA_HepaRG is a cell based, multiplexed-readout assay that uses HepaRG, a human liver cell line, with measurements taken at 48 hours after chemical dosing on a 96-well plate.LTEA_HepaRG_IL6R is one of 102 assay component(s) measured in the LTEA HepaRG cell culture assay. It is a marker of Inflammation.Data from the assay component LTEA_HepaRG_IL6R was analyzed into 1 endpoint. This assay endpoint, LTEA_HepaRG_IL6R, was analyzed with bidirectional fitting relative to DMSO as the negative control and baseline of activity. Using a type of inducible reporter, measures of mRNA induction for gain or loss-of-signal activity can be used to understand regulation of transcription factor activity. To generalize the intended target to other relatable targets, this assay endpoint is annotated to the cytokine receptor intended target family, where the subfamily is JAK-STAT cytokine receptor.
A total of 1060 chemcials from the ToxCast library were tested in eight-point concentration-response experiments. Cell culture and cytotoxicity assays were conducted at Thermo Fisher Scientific's Custom Services facility (Madison, WI). A single lot of human HepaRG cells (Thermo Fisher Scientific, Frederick, MD) was used for the cell culture experiments. 96-well format collagen type I coated plates of human HepaRG cells were prepared using established methods. Briefly, cryopreserved HepaRG cells were thawed, plated at a density of approximately 100,000 cells/well in HepaRG Thaw, Plate, and General Purpose media (HPRG770, Thermo Fisher Scientific), and incubated for 48 hours. 0.5% DMSO was selected as vehicle control to balance the requisite need of DMSO in HepaRG cultures to maintain differentiation (for example, baseline metabolism, proportions of hepatocytes vs. cholangiocytes), while enabling further hepatic receptor pathway activation (for example, PXR and CAR) in response to chemical exposure. 48 hours after plating, the culture medium was replaced with HepaRG Serum-Free Incudtion Media. Cells were exposed to each test chemical in duplicate and maintained in CO2 incubators for another 48 hours. Chemical plates were thawed to room temperature and 200x concentrations of treatment groups were prepared. 8-point conentration-reponse curves were made with the highest exposure at 100 uM, followed by half-log dilutions, all in 0.5% DMSO. Each test plate contained variouse controls, induction positive controls (1mM phenobarbital), cytotoxicity positive controls ([…] aflatoxin B1), vehicle controls (0.5% DMSO), and total lysis controls (0.5% DMSO). Cell morphology images were taken using an Essen IncuCyte FLR automated microscope, with six 96-well plates imaged in about 24 minutes. Images were captured and exported and JPEG files. Spent culture media was transfered to black-well plates for the LDH assay, and remaining media was sorted at -80 C for later use. Cells were treated with RLT buffer and frozen until shipped for gene expression analysis. Total RNA was isolated from the cell suspension in 75 uL of Buffer RLT (Qiagen, Germantown, MD 20874) by Quintiles/Expression Analysis (Durham, NC) using a custom isolation procedure. Total RNA from each plate well was transferred to a preamplification plate. Fluidigm's 96.96 Dynamic ArrayTM (Fluidigm, Amsterdam, the Netherlands) technology was used for gene expression analyses by quantitative reverse transcription polymerase chain reaction (qRT-PCR, performed by Quintiles/Expression Analysis, Durham, NC)89. Standard TaqManTM Assays (Applied Biosystems/ThermoFisher Scientific, Foster City, CA) were used to assess the expression of 93 genes selected based on their selectivity and sensitivity to important hepatic receptors known to be modulated by environmental chemicals; importance in human hepatocyte functionality; and hepatotoxicity. […]
Turning to `CCCN(CC)CC1COC2(CCC(C(C)(C)C)CC2)O1` (stereo not given), the compound was called inactive.

In the case of `Nc1c(Cl)c(F)nc(OCC(=O)O)c1Cl`, the result was inactive.

`CCOC(=O)C(C)OC(=O)c1cc(Oc2ccc(C(F)(F)F)cc2Cl)ccc1[N+](=O)[O-]` (stereo not given): the compound was classed as inactive.

For the compound `CSC(=O)c1c(C(F)F)nc(C(F)(F)F)c(C(=O)SC)c1CC(C)C`, the call was inactive.

As to `COC(=O)NS(=O)(=O)c1ccc(N)cc1`, the compound was classed as inactive.

`CCOc1nc(C(Cl)(Cl)Cl)ns1`: the AC50 is 0.987 µM (active).

On to `COc1ccc(-c2ccccc2)cc1NNC(=O)OC(C)C`, for which the compound was classed as inactive.

Regarding `CS(=O)(=O)c1cc(C(F)(F)F)ccc1C(=O)c1cnoc1C1CC1`, the result was inactive.

For the compound `OC(c1ccc(Cl)cc1)(c1ccc(Cl)cc1)C(Cl)(Cl)Cl`, the outcome was inactive.

For `CCNP(=S)(OC)O/C(C)=C/C(=O)OC(C)C` (stereo not given), the outcome was inactive.

Consider `CCCC(=NOCC)C1=C(O)CC(CC(C)SCC)CC1=O` (stereo not given), for which the call was inactive.

On to `N#Cc1c(Cl)cccc1Cl`, for which the compound was classed as inactive.

`CS(=O)(=O)c1ccc(C(=O)C2C(=O)CCCC2=O)c([N+](=O)[O-])c1`: the outcome was inactive.

For the compound `CC(C)C1(C)N=C(c2ncccc2C(=O)O)NC1=O` (stereo not given), the result was inactive.

In the case of `CCN(CC)C(=O)C(C)Oc1cccc2ccccc12` (stereo not given), the AC50 is 20.3 µM (active).

In the case of `CC(C)NC(=O)N1CC(=O)N(c2cc(Cl)cc(Cl)c2)C1=O`, the AC50 was 2.86 µM (active).

In the case of `O=C1C2CC=CCC2C(=O)N1SC(Cl)(Cl)Cl` (stereo not given), the compound was called inactive.

Consider `C=C(C)CN(CC)c1c([N+](=O)[O-])cc(C(F)(F)F)cc1[N+](=O)[O-]`, for which the call was inactive.

With `N#Cc1c[nH]cc1-c1cccc2c1OC(F)(F)O2`, the AC50 is 19.6 µM (active).

For the compound `CC1(C)CCC(=Cc2ccc(Cl)cc2)C1(O)Cn1cncn1` (stereo not given), the compound was called inactive.

Take `O=c1n(Cl)c(=O)n(Cl)c(=O)n1Cl`: the call was inactive.

Take `CCOP(=O)(OCC)Oc1nc(Cl)c(Cl)cc1Cl`: the AC50 is 60.2 µM (active).

`O=P(O)(O)CCCl`: the compound was classed as inactive.

In the case of `COP(=O)(OC)O/C(C)=C/C(=O)N(C)C`, the compound was called inactive.

As to `C=CCOC(=O)C(C)(C)OC(=O)c1cc(-n2c(=O)cc(C(F)(F)F)n(C)c2=O)ccc1Cl`, the result was inactive.

Take `Cc1cnc(C2=NC(C)(C(C)C)C(=O)N2)c(C(=O)O)c1` (stereo not given): the compound was classed as inactive.

`Nc1c(Cl)c(Cl)nc(C(=O)O)c1Cl`: the compound was classed as inactive.

With `Cn1c(-c2ccccc2)cc(-c2ccccc2)[n+]1C`, the call was inactive.

Turning to `CCOc1cc(C(C)(C)C)ccc1C1COC(c2c(F)cccc2F)=N1` (stereo not given), the call was inactive.

As to `COc1cc(Cl)c(OC)cc1Cl`, the result was inactive.

In the case of `CN=C=S`, the call was inactive.

With `N#CN=C1SCCN1Cc1ccc(Cl)nc1`, the compound was called inactive.

In the case of `CCOP(=S)(OCC)Oc1nc(Cl)n(C(C)C)n1`, the half-maximal activity concentration (AC50) was 12.2 µM (active).

For the compound `Cc1nc(N(C)C)nc(OC(=O)N(C)C)c1C`, the outcome was inactive.

As to `CC1(C)C(C(=O)OC(C#N)c2cccc(Oc3ccccc3)c2)C1(C)C` (stereo not given), the compound was classed as inactive.

Regarding `CCN(CC)c1nc(C)cc(OP(=S)(OC)OC)n1`, the compound was classed as inactive.

On to `O=C(O)c1c(Cl)ccc2cc(Cl)cnc12`, for which the result was inactive.

On to `CC(C)=CC1C(C(=O)OCc2coc(Cc3ccccc3)c2)C1(C)C` (stereo not given), for which the outcome was inactive.

For `COCC(=O)N(c1c(C)cccc1C)C(C)C(=O)OC` (stereo not given), the compound was classed as inactive.

As for `CCNC(=O)NC(=O)C(C#N)=NOC`, the call was inactive.
